NS3h inh CB – blocks HCV NS3 helicase binding to DNA; 16,000 compounds, 1.6% hits; NS3h Cy5-dT15 DNA binding, fluorescence polarization; inhibition, % at 100 µM;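 active means inhibition above the average over every tested compound plus 3 SD, cut at about 40% in these data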
Cy5 interf NS3h – enhances or quenches Cy5 fluorescence in NS3h assay; Cy5-dT15 DNA with NS3h, fluorescence interference; actives lie on both sides; signal over control mean, under 1 quenches; fluorescence interference ratio at 100 µM; 16,000 compounds, 6% hits; AID 720488;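 active means compound fluorescence over control fluorescence at most 0.8, a quencher, or at least a set upper limit, an enhancer; inactive means ratio between 0.8 and the set upper limit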
Numbers without * were called inactive. The list is not random: actives were taken first. Their share in the collection is about 6.8%.

SMILES	NS3h inh CB	Cy5 interf NS3h
O=C(NN1C(=O)c2ccccc2C1=O)c1ccccc1Br	-3	1
COC(=O)C1=C(C)NC(C)=C(C(=O)OC)C1c1cn(-c2ccccc2)nc1-c1ccc(S(=O)(=O)N(C)C)cc1	8	0.92
O=C(/C=C1/Nc2ccccc2NC1=O)Nc1cccc(C(F)(F)F)c1	5	0.93
Cc1cc(C)cc(NC(=O)C(=O)NCCc2ccccc2)c1	21	0.93
COc1ccc(/C=C2\C(=O)NC(=O)N(c3cc(C)cc(C)c3)C2=O)cc1	21	1.1
CC(C)(C)NC(=O)CCNS(=O)(=O)c1ccccc1[N+](=O)[O-]	-14	1.1
Cc1ccc(NC(=O)/C=C/c2ccccc2Cl)c(Br)c1	10	1.1
COC(=O)c1ccc(/C=C2\SC(=Nc3ccc(Br)cc3)NC2=O)cc1	9	0.99
COc1cc(C(=O)N2CCN(c3cccc(Cl)c3)CC2)c([N+](=O)[O-])cc1OC	19	0.67*
CS(=O)(=O)N1CCN(Cc2ccncc2)CC1	-12	0.68*
CCc1nnc(NS(=O)(=O)c2ccc(NC(=S)NC(=O)/C=C/c3ccc(C(C)C)cc3)cc2)s1	44*	0.92
COc1ccc(OC)c(/C=C2/SC(=S)N(CNc3cccc(Cl)c3)C2=O)c1	22	0.6*
CCOC(=O)c1sc(NN=C(C#N)C#N)c(C(=O)OCC)c1C	-2	0.56*
CC(C)N(C(=O)c1ccc(C(=O)Nc2ccc(Nc3ccccc3)cc2)cc1)C(C)C	17	0.7*
CCCNC(=O)c1cc(OC)c(OC)cc1[N+](=O)[O-]	10	0.79*
Cc1ccc(C(C)C)c(OCc2nnc(NC(=O)Nc3ccc(Cl)cc3)s2)c1	2	1.1
CC1(C)CC(NC(=O)C(=O)Nc2ccccc2)CC(C)(C)N1	1	1
CC(C)C(=O)Nc1ccc2oc(-c3ccc(C(C)(C)C)cc3)nc2c1	7	0.98
CN(C)c1ccc(NC(=O)c2ccc(Cl)c([N+](=O)[O-])c2)cc1	44*	0.32*
CC1=NN(c2ccc(S(N)(=O)=O)cc2)C(=O)/C1=C\c1ccc(OCc2ccccc2)cc1	8	0.99
O=C(Nc1ccc(Nc2ccccc2)cc1)c1ccc([N+](=O)[O-])cc1	17	0.95
COc1ccc(OC)c(/C=C2\C(=O)NN(c3ccccc3)C2=O)c1	15	0.95
O=C(/C=C/c1ccccc1)NC(=S)Nc1ccc(F)cc1	9	1.1
COC(=O)c1cc(NC(=O)c2ccc(OCc3ccccc3)cc2)cc(C(=O)OC)c1	-4	0.95
O=C(c1ccc(Cl)cc1)N1CCN=C1c1ccccc1	2	0.64*
SMILES	NS3h inh CB	Cy5 interf NS3h
O=C(NCc1ccccn1)C(=O)Nc1ccc([N+](=O)[O-])cc1	-2	1.1
CCCCCC12CCC(O)(CC1)C/C2=N\NS(=O)(=O)c1ccc(C)cc1	20	0.73*
COc1cccc(NC(=O)CN(c2ccc(C)c(Cl)c2)S(C)(=O)=O)c1	18	0.96
Cc1cccc(C(=O)Nc2ccc(C(=O)/C=C/c3ccncc3)cc2)c1	-5	0.74*
Cc1ccc(N(CC(=O)Nc2ccc(C(C)C)cc2)S(C)(=O)=O)cc1Cl	19	0.97
CC(Sc1nnc(-c2cccnc2)o1)C(=O)c1ccccc1 (stereo unspecified)	2	1
O=C1NC(=S)N(c2ccccc2)C(=O)/C1=C/c1ccc(-c2cccc(Cl)c2Cl)o1	13	0.96
CC(=O)Nc1ccc2oc(-c3cccc(Cl)c3)nc2c1	-20	1.2*
COc1ccc(N(CC(=O)Nc2ccc(Cl)cc2)S(=O)(=O)c2ccccc2)cc1Cl	5	1.1
COc1ccc2nc(SCC(=O)NCc3ccccc3)[nH]c2c1	6	1
CCOc1ccc2nc(SCC(=O)Nc3ccc(OC)cc3OC)sc2c1	7	0.94
CC(=O)c1c(C)oc2ccc(NS(=O)(=O)c3ccccc3C)cc12	14	1
COCCCNC(=O)C(=O)NCCc1ccc(OC)cc1	13	0.74*
CC(=O)COc1ccc2c(c1)oc(=O)c1ccccc12	8	1.1
O=C1Nc2c(S(=O)(=O)O)cc(S(=O)(=O)O)c3cccc1c23	7	1.1
CCCNC(=O)c1cc2nc(-c3ccc(OC)cc3)cc(C(F)(F)F)n2n1	12	0.91
O=C(NCCOc1ccc(F)cc1)c1ccccc1-c1ccccc1	24	0.69*
COc1ccc(OC)c(/C=C2\C(=O)NN(c3ccc(Cl)c(Cl)c3)C2=O)c1	4	0.94
CC(=O)Nc1ccc(NC(=O)c2ccc(N3C(=O)c4ccc(C(=O)Nc5ccc(NC(C)=O)cc5)cc4C3=O)cc2)cc1	15	0.77*
Cc1ccc(C(=O)O/N=C(/N)c2cccnc2)cc1[N+](=O)[O-]	7	0.66*
Cc1ccc(N2NC(=O)/C(=C/c3cccc(Br)c3)C2=O)cc1	23	0.79*
O=C1/C(=C/c2ccccc2OCc2ccc([N+](=O)[O-])cc2)SC(=S)N1Cc1ccccc1	11	1.1
CSc1ccc(S(=O)(=O)N(CC(=O)Nc2ccc(C)cc2C)c2ccc(C)cc2)cc1	8	1
Cc1nc(-c2ccccc2)nc2[nH]ccc(=O)c12	4	0.8*
Cc1ccc(C)c(NC(=O)c2ccc([N+](=O)[O-])cc2)c1	8	0.69*
SMILES	NS3h inh CB	Cy5 interf NS3h
COc1ccc(Br)cc1C(=O)Nc1ccc2oc(-c3ccccc3F)nc2c1	-87	1.2*
COc1ccc([N+](=O)[O-])cc1-c1ccc(/C=C2\C(=O)NC(=O)N(c3ccc(Cl)cc3)C2=O)o1	20	1.1
O=C(/C=C/c1ccccn1)c1ccc(NC(=O)c2ccco2)cc1	27	0.87
COc1ccc(C2CC(C(F)(F)F)n3ncc(C(=O)NC(C)(C)C)c3N2)cc1 (stereo unspecified)	8	0.69*
Cn1ccnc1/C=C(/OC(=O)c1ccc(Cl)cc1)c1ccc(Cl)cc1	-4	0.98
CCN(CC)c1ccc(NC(=O)c2ccc(I)cc2)cc1	16	1.3*
COc1cc(/C=N/n2nnnc2N)ccc1OCc1ccc(F)cc1	10	0.77*
Cc1nc(C=C2C(=O)C=Cc3ccccc32)c(O)o1	-2	1.1
O=C(O)c1ccccc1NC1=C(Cl)C(=O)N(c2cccc(Cl)c2)C1=O	8	1.1
CC(=O)Nc1ccc(C(=O)Nc2ccc(Cl)cc2Cl)cc1	23	1.2
CSc1ccc(S(=O)(=O)N(CC(=O)Nc2ccc(C)cc2)c2ccc(C)cc2)cc1	22	0.68*
CC(C)CCNC(=O)C(=O)NCc1ccc(Cl)cc1	9	1.1
Cc1ccc(C2C3=C(CC(C)(C)CC3=O)OC3=C2C(=O)CC(C)(C)C3)o1	16	0.67*

Compound activity deposited in PubChem by Milwaukee Institute for Drug Discovery.
